Screens deposited in PubChem by National Center for Advancing Translational Sciences (NCATS).
In the library only some 11% were active in any assay of this set; here they are far more common.
ALDH1A1 inh – blocks purified human ALDH1A1 activity | P00352 | 7.3% of 220,000 active | Potency, µM (top dose mostly 75.3 µM), usual class: inhibitors | Purified ALDH1A1, NADH fluorescence, propionaldehyde substrate
PNC assembly inh – blocks assembly of the perinucleolar compartment. activity change (PNC), negative = inhibition, % at 10 µM. AID 2417. PC3M PTB-GFP, PNC prevalence imaging, 16 h; active compounds read low. 3.1% of 140,000 active;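 active = readout at or below -70, meaning at least 70% loss of cells showing the perinucleolar compartment, a nuclear body marking cancer cells; inconclusive = readout between -30 and a set limit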
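Compounds are pinned in duplicate onto adhered PC3M cells stably expressing GFP-tagged PTB and incubated 16 h at 37 C. Cells are then fixed, nuclei stained with Hoechst, and PNC-positive cells counted.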
HPGD inh – HPGD (human) dehydrogenase inhibition. P15428. purified HPGD, NADH fluorescence kinetic, PGE2 substrate. Potency, µM, most hits filed as inhibitors. 4.3% of 150,000 active
Target sequence (P15428 whole entry, looked up): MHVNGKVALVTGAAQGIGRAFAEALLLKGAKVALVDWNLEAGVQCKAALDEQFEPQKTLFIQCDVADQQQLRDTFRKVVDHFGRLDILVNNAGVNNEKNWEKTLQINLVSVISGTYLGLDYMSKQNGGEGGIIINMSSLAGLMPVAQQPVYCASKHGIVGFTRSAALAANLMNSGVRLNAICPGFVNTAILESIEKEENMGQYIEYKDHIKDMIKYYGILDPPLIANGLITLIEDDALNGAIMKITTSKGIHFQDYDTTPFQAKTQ
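20 nM HPGD preincubated 15 min at room temperature with compound in 50 mM Tris-HCl pH 8, 0.01% Tween 20. Started with 1 mM NAD+ and 30 uM prostaglandin E2; NADH fluorescence (360/450 nm) read 5 times over 30-s intervals, last minus first.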
Large screens that a line does not name were inactive. Unless noted, calls follow the shape of the dose curve; as a rule, active = well fitted inhibition curve with a large enough effect (not every such curve was filed as active); inconclusive = small, poorly fitted or top-dose-only effect, or another doubt; inactive = no such curve, though single readings can be large or run the other way.

COC(=O)c1ccc(NC(C)=O)o1	none
CCOCCCNC(=O)c1ccccc1SC	PNC assembly inh inconclusive
O=C1SC(SC(=Nc2ccccc2)Nc2ccccc2)C(=O)N1c1ccccc1 (configuration not stated)	ALDH1A1 inh 25.1µM
CCc1ccnc(NS(=O)(=O)c2ccc3c(c2)CCO3)c1	none (no result: PNC assembly inh, HPGD inh)
CCC(C)NC(=O)C1CCCCN1S(=O)(=O)c1ccc(F)cc1 (configuration not stated)	PNC assembly inh inconclusive
Cc1cc(C)c(C(=O)Nc2ccccc2)c(CC(C)(C)C(=O)O)c1	none (no result: PNC assembly inh, HPGD inh)
COc1ccc(P(=O)(COc2ccc([N+](=O)[O-])cc2)c2ccc(OC)cc2)cc1	ALDH1A1 inh 7.08µM
CCNC(=S)Nc1ccc(Cl)c([N+](=O)[O-])c1	none (no result: PNC assembly inh, HPGD inh)
O=C(Nc1c2c(nn1-c1ccccc1)CS(=O)C2)c1ccc(S(=O)(=O)N2CCOCC2)cc1 (configuration not stated)	none (no result: PNC assembly inh, HPGD inh)
O=C(O)Cc1cccc(OCCCN(Cc2cccc(C(F)(F)F)c2Cl)CC(c2ccccc2)c2ccccc2)c1	ALDH1A1 inh inconclusive (no result: PNC assembly inh)
Cc1ccc(NC(=O)COc2ccc(S(=O)(=O)N3CCOCC3)cc2)cc1	none
Cc1ccc(OCC(=O)c2ccc3c(c2)CCCC3)cc1C	HPGD inh 31.6µM
Cc1ccnc(NC(=O)Nc2ccc3c(c2)OCO3)c1	none (no result: PNC assembly inh, HPGD inh)
Cc1c(Cc2ccc3c(c2)OCO3)sc(NC(=O)c2ccccc2)c1C(N)=O	ALDH1A1 inh inconclusive, HPGD inh inconclusive
CCCCOc1ccc(N2C(=O)CC(NCCc3ccc(S(N)(=O)=O)cc3)C2=O)cc1 (configuration not stated)	ALDH1A1 inh inconclusive, PNC assembly inh -82.3
CC1(C)SC2C(NC(=O)C(C(=O)O)c3ccccc3)C(=O)N2C1C(=O)O (configuration not stated)	none (no result: PNC assembly inh)
C=CCNC(=S)NS(=O)(=O)c1cccs1	ALDH1A1 inh 18µM (no result: PNC assembly inh, HPGD inh)
COc1ccccc1N1CCN(CC(=O)Nc2ccc(Cl)c(C(F)(F)F)c2)CC1	ALDH1A1 inh inconclusive
COc1ccc(CCNC(=O)c2ccc(-c3cccc([N+](=O)[O-])c3)o2)cc1OC	ALDH1A1 inh 13µM (no result: PNC assembly inh, HPGD inh)
COc1ccccc1N1C(=O)CSC1=NC(=O)c1ccccc1	none (no result: PNC assembly inh, HPGD inh)
O=C1CC(N2CCC(c3nc4ccccc4o3)CC2)C(=O)N1c1cc(Cl)cc(Cl)c1 (configuration not stated)	ALDH1A1 inh 4µM
COc1ccc(/C=N/NC(=O)c2cccc([N+](=O)[O-])c2)cc1OC	none (no result: PNC assembly inh, HPGD inh)
CNCC(O)c1cccc(O)c1 (configuration not stated)	none (no result: PNC assembly inh)
COc1ccc(-n2c(=O)cc(N3CCN(c4ccccc4OC)CC3)[nH]c2=O)cc1	none
CC1CCC(C(=O)O)NC1c1ccc(C#CCN(C)C)cc1 (configuration not stated)	none (no result: PNC assembly inh, HPGD inh)
O=C(NC(=S)NCc1cccnc1)c1cccc2ccccc12	none (no result: PNC assembly inh, HPGD inh)
O=C(O)C1CCN(C(=O)Cc2ccccc2)CC1	none (no result: PNC assembly inh, HPGD inh)
Cc1ccc(C(=O)CCNc2ccc(Cl)cc2)o1	ALDH1A1 inh 4µM
O=C(Cc1cccc2ccccc12)NCCOc1ccccc1F	none (no result: PNC assembly inh, HPGD inh)
O=C(O)CCCCCCCCCC(=O)c1cccs1	HPGD inh 16µM
CCOc1ccc(NC(=O)c2ccc(CSc3nnc(C)s3)cc2)cc1	none (no result: PNC assembly inh, HPGD inh)
CCOCCCNS(=O)(=O)c1ccc2c(c1)CCN2C(=O)CC	PNC assembly inh -110
CC(=O)C1=C(O)CC(c2ccccc2)CC1=NCCc1c(C)[nH]c2ccccc12 (configuration not stated)	none
C=CCOc1ccc(/C=N/NC(=O)C(=O)Nc2ccccn2)cc1OC	ALDH1A1 inh inconclusive, PNC assembly inh inconclusive
Cc1cccc(-n2c(=S)[nH]c3c(oc4ccccc43)c2=O)c1	ALDH1A1 inh inconclusive
O=C(OCC(=O)N1CCN(S(=O)(=O)c2ccc(Cl)cc2)CC1)c1ccc([N+](=O)[O-])o1	ALDH1A1 inh 25.1µM (no result: PNC assembly inh, HPGD inh)
CC(C)(C)OC(=O)NCCCC1=CC2=CC(=O)C(C)(O)C(=O)C2=CO1 (configuration not stated)	none (no result: PNC assembly inh)
O=C(NCCCN1CCOCC1)C(=O)NCc1ccccc1Cl	none (no result: PNC assembly inh, HPGD inh)
Fc1ccc(C2c3[nH]c4ccccc4c3CCN2Cc2cccn2-c2ncccn2)cc1 (configuration not stated)	ALDH1A1 inh 10µM (no result: PNC assembly inh, HPGD inh)
Clc1ccccc1CSc1nncn1NC/C=C/c1ccccc1	PNC assembly inh inconclusive
Cc1cccc(Nc2nc(N)c([N+](=O)[O-])c(NCCO)n2)c1	none (no result: PNC assembly inh, HPGD inh)
CC(=O)Nc1cccc(OCc2ccc(S(=O)(=O)Cc3ccccc3)cc2)c1	none
CCOC(=O)c1[nH]cnc1N=Nc1c(O)ccc2ccccc12	none
COc1ccc(C(=O)NCC(=O)OCC(=O)N2CCC(C)CC2)cc1OC	none (no result: PNC assembly inh, HPGD inh)
N#C/C(=C\Nc1ccccn1)C(=O)C1CC1	none (no result: PNC assembly inh)
Cn1/c(=N/NC(=O)c2ccccc2Br)sc2ccccc21	none (no result: PNC assembly inh, HPGD inh)
CN(C[C@H](Cc1ccccc1)N(C[C@H](Cc1ccccc1)N(CC1(c2ccccc2)CC1)N=O)N=O)N=O	none (no result: PNC assembly inh, HPGD inh)
